VACV mCherry inh: vaccinia inhibition (mCherry reporter); 310,000 tested, 0.63% active; Vaccinia virus mCherry reporter infection, fluorescence; Potency, µM (titrated, usually from 36.5 µM), usual class: inhibitors; AID 720579; calls by dose curve; tested in A549 cells; note: nearly all actives have a fitted effect of over 35% in size
LASV entry inh: Lassa virus entry inhibition | Lassa virus pseudotype entry inhibition, cell reporter | Potency, µM (top dose mostly 37.9 µM), actives largely listed as inhibitors | 300,000 tested, 1.2% active | AID 540256; calls by dose curve; tested in HEK293 cells; note: nearly all actives have a fitted effect of over 50% in size
Vaccinia Venus: vaccinia inhibition (Venus reporter); Vaccinia virus Venus reporter expression, fluorescence; Potency, µM (series often up to 36.5 µM), actives largely listed as inhibitors; 330,000 tested, 0.46% active; AID 720580; calls by dose curve; tested in A549 cells; note: nearly all actives have a fitted effect of over 30% in size
HCV inhibitor: HCV inhibition. Huh7.5.1 HCVcc-Cre infection, luciferase reporter, 44 h. Potency, µM (doses to about 41.8 µM), actives largely listed as inhibitors. 340,000 tested, 3.4% active; active = well fitted inhibition curve with a large enough effect; inconclusive = small, poorly fitted or top-dose-only effect, or another doubt; inactive = no such curve, though single readings can be large or run the other way
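Seed cells (1,000/well) for 4 h; treat with compound and infect with HCVcc-Cre, moi about 0.5. Incubate 44 h, then detect luciferase activity.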
MARV entry inh: Marburg virus entry inhibition | 300,000 tested, 1.8% active | AID 540276 | Potency, µM (titrated, usually from 37.8 µM), usual class: inhibitors | Marburg virus pseudotyped entry inhibition, cell reporter; calls by dose curve; tested in HEK293 cells
Numbers stand for hits; 0 = inactive; ? = inconclusive; - = no result given; ! = a repeat was not active; [ ] = remark or other dose. A selection: hits, their analogues and other compounds. The true share with any hit is near 4.6%.

SMILES | VACV mCherry inh | LASV entry inh | Vaccinia Venus | HCV inhibitor | MARV entry inh
COc1ccc(-c2cn3nc(N4CCC(C(=O)NCc5ccccc5F)CC4)sc3n2)cc1 | 0 | 0 | 0 | - | -
COc1ccc(Br)cc1CNC(=O)C1CCCCN1S(=O)(=O)c1ccc(F)cc1 (stereo not drawn) | 0 | 0 | 0 | - | -
COc1ccc(OC)c(N(CC(=O)Nc2cccnc2)S(=O)(=O)c2ccc(OC)c(OC)c2)c1 | - | 0 | 0 | 0 | 2.8µM!
CCn1c(=O)n(CC)c2cc(N3CCCC3)c(NC(=O)c3ccc(C)c([N+](=O)[O-])c3)cc21 | ? | ? | 0 | 7.9µM | 0
CCCCNC(=S)Nc1cccc2cnccc12 | 0 | 0 | 0 | 10µM | ?
COc1ccc2nc(NC(=O)c3cc(=O)c4ccccc4o3)sc2c1 | 0 | 0 | 0 | - | ?
O=C(Cc1ccccc1)Nc1ccc2c(c1)OC1(CCCC1)O2 | 0 | 0 | 0 | 0 | ?
COc1ccc(CCN(C)CC(O)COC(c2ccc(F)cc2)c2ccc(F)cc2)cc1OC (stereo not drawn) | 0 | ? | 0 | ? | 5.6µM
Cc1ccc(C(=O)Nc2ncc(C)s2)s1 | 0 | 5µM | 0 | 0 | 2.8µM
O=C(CCSCCc1ccccn1)Nc1ccc(Cl)cc1 | 0 | 0 | 0 | - | -
CNC(=O)NC1CCCC(C2=NC(C)=NCC2)C1 (stereo not drawn) | - | - | - | - | 0
O=C(C1CCC1)N1CCCc2cc(S(=O)(=O)N3CCN(c4ccccc4)CC3)ccc21 | 0 | 11µM | 0 | ? | -
CCOCCCNC(=S)NCCCNc1nc2c(C)cc(C)cc2cc1C#N | - | - | - | 0 | -
O=S(=O)(Nc1nc2ccccc2nc1Nc1cccc(S(=O)(=O)N2CCCCC2)c1)c1ccccc1 | 11µM | ? | ? | ? | ?
O=C(C1CCCCC1)N1C[C@H](O)[C@H](n2cc(-c3ccc(F)cc3)nn2)C[C@@H]1c1ccc(Cl)cc1 | - | - | - | - | 7.91µM
COc1ccc(COC(=O)NN=C2C[C@@H](O)[C@@H](O)[C@@H]3[C@H]4C(=O)N(Cc5ccccc5)C(=O)[C@@H]4CC[C@@H]23)cc1 | - | 4.4µM | - | - | 0
CCOC(=O)NC1(NC(C)C)Oc2ccccc2O1 | 0 | 0 | 0 | 0 | 0
O=[N+]([O-])c1ccc(N/N=C/c2sc(N3CCOCC3)nc2-c2ccccc2)c(S(=O)(=O)Nc2ccc(Cl)cc2)c1 | - | - | - | 2.51µM | -
CCOC(=O)c1ccc(NC(=O)c2cc3c(s2)CCC3)cc1 | 0 | 0 | 0 | 7.9µM | 0
c1csc(CNc2nc(-c3cccs3)nc3ccccc23)c1 | 0 | 0 | 0 | ? | 0
COC(=O)c1cc(NC(=O)c2cc(C(C)(C)C)nn2Cc2ccc(F)cc2)ccc1N1CCOCC1 | - | - | - | 10µM | -
CCN1CCC(Nc2ccnc3cc(Cl)ccc23)CC1 | 0 | 0 | 0 | 0 | 13µM
COc1ccc(CNC(=O)C[C@H]2C[C@H](C(=O)N3CCOCC3)[C@@]3(C)c4[nH]c5ccc(Cl)cc5c4CCN3C2=O)cc1OC | 0 | - | ? | ? | -
O=C(Nc1nccs1)[C@@H]1CC=C[C@@H]2CCN(C3CCCCC3)C(=O)[C@@H]21 | 0 | - | 0 | - | -
CC[C@]1(c2cccc(C)c2)C(=O)N(C(=O)OC)N1C(=O)OC | 11.2µM | - | ? | 0 | -
SMILES | VACV mCherry inh | LASV entry inh | Vaccinia Venus | HCV inhibitor | MARV entry inh
O=C(Nc1cccc(S(=O)(=O)c2cccc(NC(=O)c3ccco3)c2)c1)c1ccco1 | 0 | ? | 0 | 11µM | ?
COc1ccc(CN(C(=O)c2nsc(Cl)c2Cl)C(C(=O)NC2CCCC2)c2ccc(C)cc2)cc1 (stereo not drawn) | 0 | 16µM | 0 | ? | ?
CCCCCCCOC(=O)C[N+](C)(C)CCOC1CC2CCC1(C)C2(C)C (stereo not drawn) | 0 | ? | ? | ? | 11µM
Cc1cc(C)c(O)c(-c2cc(C(=O)Nc3ccc(S(=O)(=O)N4CCOCC4)cc3)[nH]n2)c1 | 10µM | ? | 13µM | 10µM | ?
O=C(CN1C(=O)C2(SCC(=O)N2c2ccc(F)cc2)c2ccccc21)NC1CCCCC1 (stereo not drawn) | 0 | 0 | 0 | - | -
CCc1ccccc1N(C)C(=O)Nc1cn(CC(C)C)c(=O)c2ccccc12 | 0 | 0 | 0 | - | -
Cc1ccc(N2CCn3c2nc2c3c(=O)n(CCCc3ccccc3)c(=O)n2C)cc1 | 0 | 0 | 0 | - | -
COc1cccc(-c2cc(C(F)(F)F)nc(-n3cc(C)cn3)n2)c1 | - | - | - | 10µM | -
NC(=NCc1ccc(Cl)c(Cl)c1)NC(=O)c1nc(Cl)c(N)nc1N | - | - | - | - | 2.5µM
Cc1cc(C)c2nc(SCC(=O)N3CC(=O)Nc4ccccc43)c(C#N)cc2c1 | ? | ? | ? | 7.9µM | ?
O=C(C[N+]1(CCO)CCOCC1)c1ccc(F)c2ccccc12 | ? | - | 0 | - | -
COc1cc(C(=O)Nc2ccc3nc4n(c(=O)c3c2)CCCCC4)cc(OC)c1OC | 0[7.34 µM] | 0 | 0[7.34 µM] | 11.2µM | 0
CC1Cc2cc(S(=O)(=O)N3CCN(c4ccc(Cl)cc4)CC3)ccc2N1C(=O)C1CC1 (stereo not drawn) | 0 | ? | 0 | 6.3µM | ?
Cc1ccc(C(=O)/C=C/Nc2ccccn2)cc1 | 0 | 0.63µM | 0 | ? | ?
COC(=O)C1CCN(Cc2ccc3c(c2)CN(C(=O)C2Cc4ccccc4O2)CCO3)CC1 (stereo not drawn) | 0 | - | 0 | - | -
CCOc1ccc(Cl)cc1/C=N/NC(N)=O | 0 | - | 0 | 14µM | -
Cc1ccc(NC2=Nc3ccccc3CC2)cc1 | - | ? | 0 | 0 | 7.94µM
O=C(CSc1nnc(COc2cccc3cccnc23)o1)N1CCc2ccccc21 | 0 | 0 | 0 | 2.24µM | 0
O=C(Nc1cccc2ccccc12)OC1C=CS(=O)(=O)C1 (stereo not drawn) | 11µM | 0 | ? | ? | 0
O=C(C[n+]1cccc(NC(=O)c2ccccc2)c1)c1cccc([N+](=O)[O-])c1 | 0 | 0 | 0 | ? | 0
Cc1cnc(C)c(-c2cc(F)cc3c2OC(CNC(=O)C2CCOC2)C3)n1 (stereo not drawn) | 0 | - | 0 | - | -
COc1ccc(C(NC(C)=O)c2nccc3cc(OC)c(OC)cc23)cc1OC (stereo not drawn) | - | - | - | 0 | -
Cc1ccc2scc(N3CCCC(C)C3)c(=O)c2c1 (stereo not drawn) | 0 | ? | 0 | - | -
CCCOc1ccc2cc(-c3ccccn3)c(=O)oc2c1 | 0 | 2.8µM | 0 | 0 | 1.8µM
COc1ccc(C(NC(C)=O)c2cc(Cl)c3cccnc3c2O)cc1OC (stereo not drawn) | ? | 2.8µM | ? | 2µM | ?
O=S(=O)(c1cccs1)N1CCN(CC(O)COC2CCCc3ccccc32)CC1 (stereo not drawn) | 0 | 0 | 0 | 0 | 0
O/N=C(/C[n+]1ccsc1)c1ccc(I)cc1 | 0 | - | ? | - | -
Cc1ccc2oc(-c3cccc(NC(=O)COc4ccc(Cl)cc4C)c3C)nc2c1 | 0 | - | 0 | - | -
COc1ccccc1C(CNC(=O)c1cccc(S(=O)(=O)N2CCCc3ccccc32)c1)N(C)C (stereo not drawn) | 0 | ? | 0 | ? | ?

High-throughput results: PubChem BioAssay, National Center for Advancing Translational Sciences (NCATS)
